Compound activity from PubChem BioAssay.
Hits are enriched below; roughly 12% of the tested compounds scored in any of these assays.
Pf growth 96h = inhibits malaria parasite growth, 96 h | P. falciparum luciferase reporter growth, 96 h | AID 504834 | Potency, µM (highest dose often 28.7 µM), inactives show top-dose activity change, negative = inhibition, usual class: inhibitors | 320,000 compounds, 6.9% hits; also: % is scaled to controls: 0 for no effect and ±100 for the full control effect
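Two parasite generations (96 h, 37 C, 5% CO2) of compound exposure in infected erythrocytes (0.05% parasitemia, 2% hematocrit). Luciferase-reporter P. falciparum; decreased luminescence indicates inhibited growth, aimed at apicoplast-acting delayed death.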
AMA1-RON2 inh = inhibitors of Plasmodium falciparum AMA1-RON2 interaction; 360,000 compounds, 0.2% hits; AlphaScreen AMA1-biotinylated RON2 peptide binding; Potency, µM (highest dose often 58.2 µM), for inactives: at the highest dose activity change, negative = inhibition, most hits filed as inhibitors;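 also: 0% = vehicle wells and -100% = peptide control; nearly all actives have a fitted effect of over 45% in size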
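AMA1 (3D7) with his tag at 25 nM final met compounds first, then biotinylated RON2 peptide at 25 nM; detection used donor plus acceptor beads, 10 µg/mL apiece, read by AlphaScreen after 30 min at room temperature.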
NS1 function inh = blocks influenza NS1 protein function. Potency, µM (doses to about 46.1 µM), inactives show at the highest dose activity, positive = more growth. 270,000 compounds, 0.4% hits. AID 2326; calls by dose curve; also: actives are rising curves; nearly all actives have a fitted effect of over 50% in size
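OD600 was taken as the measure of yeast growth restored by compound in an NS1-expressing S. cerevisiae strain. Cells had been washed out of glucose medium and diluted 1:100 into galactose -URA medium, pH 6.0.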
Pf growth 48h = P. falciparum growth inhibition at 48 hours (one generation); Potency, µM (series often up to 28.7 µM), without a hit: at the top dose activity change, negative = inhibition, actives largely listed as inhibitors; P. falciparum luciferase growth in erythrocytes, 48 h; 310,000 compounds, 5.9% hits; AID 504832; also: % is scaled to controls: 0 for no effect and ±100 for the full control effect
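First compound was added to culture medium, then infected red cells at 0.1% parasitemia and 2% hematocrit (final). After incubation at 37 C under 5% CO2, luciferase detection reagent was dispensed and light output recorded.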
HCV inhibitor = HCV inhibition. Huh7.5.1 HCVcc-Cre infection, luciferase reporter, 44 h. Potency, µM (top dose mostly 41.8 µM), for the others: top-dose activity change, negative = inhibition, most hits filed as inhibitors. 340,000 compounds, 3.4% hits. AID 651820; also: % is scaled to controls: 0 for no effect and ±100 for the full control effect
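Reporter virus HCVcc-Cre (~0.5 moi) infects cells exposed to compound; seeding density 1,000 cells/well with 4 h settling beforehand. Luminescence, 15 sec read, taken 44 h post-infection following a 15 min RT substrate incubation.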
SARS PLP yeast = SARS-CoV PLP inhibition in yeast; S. cerevisiae expressing SARS-CoV PLpro, growth rescue; Potency, µM (top dose mostly 32.9 µM), without a hit: at the highest dose activity, positive = growth rescue, most hits filed as activators; 330,000 compounds, 0.19% hits; AID 485353; calls by dose curve; also: 0% is about no effect; nearly all actives have a fitted effect of over 55% in size
* hit, by the source's call; u = inconclusive; x = not tested or not shown; [ ] = dose if it differs, or a comment. Unless noted, calls follow the shape of the dose curve; as a rule, active = well fitted curve in the direction sought with a large enough effect; inconclusive = small, poorly fitted or top-dose-only effect, or another doubt; inactive = no such curve, though single readings can be large; an effect the other way counts as inactive or inconclusive. Potency is read from the fitted curve at half-maximal effect.

SMILES	Pf growth 96h	AMA1-RON2 inh	NS1 function inh	Pf growth 48h	HCV inhibitor	SARS PLP yeast
Cc1[nH]c2c(C)cccc2c1CCNS(=O)(=O)c1cccc([N+](=O)[O-])c1	36%	-2%	15%	-11%	-11%	-3%
COc1ccc(C(=O)Nc2ccccc2C(=O)NC(Cc2ccc(O)cc2)C(=O)NNC(=O)c2ccccc2Cl)cc1 (stereo not given)	32%	86%	u	5.2µM*	u	-14%
CCOC(=O)C1=NNC(C(=O)OCC)C1c1ccccc1 (stereo not given)	x	0%	x	x	19%	x
Cc1ccc(C(C(=O)NC2CCCC2)N(C(=O)Cc2cccs2)c2cccc(C)c2C)o1 (stereo not given)	12µM*	-8%	-4%	u	-4%	-2%
COc1ccccc1N1CCN(C(=O)c2cc(-c3ccc(F)cc3)[nH]c2C)CC1	-4%	-16%	2%	13µM*	u	-4%
Nc1nc(NCCCN2CCOCC2)nc(Nc2ccc(F)cc2)c1[N+](=O)[O-]	u	15%	8%	13µM*	8%	0%
Cc1ccc(Oc2nc3ccccn3c(=O)c2/C=C(\C#N)C(=O)NC2CCS(=O)(=O)C2)c(C)c1 (stereo not given)	10µM*	-5%	1%	u	19%	3%
C/C(=N\NC(=O)c1ccccc1Cl)c1ccccn1	-5%	-36%	-36%	1.7µM*	u	9%
Cc1ccc(-c2nc(Nc3ccc(O)cc3)c3ccccc3n2)cc1	-1%	3%	-2%	x	7.1µM*	-7%
COc1ccc(C(=O)/C=C/c2ccsc2)cc1CSCC(=O)O	6.6µM*	-11%	1%	u	29%	-4%
Cc1ccc(C)n1-c1sc2c(c1C#N)CCC(C)C2 (stereo not given)	6.6µM*	2%	7%	x	-2%	5%
C[C@H]1C=C(C(=O)N2CCN(Cc3ccc4c(c3)OCO4)CC2)O[C@@H](OCc2ccc(CO)cc2)C1	u	21%	0%	u	35%[8.37 µM]	0%
Cc1c(OC(C)C(=O)NCC(O)c2ccccc2)ccc2c3c(c(=O)oc12)CCCC3 (stereo not given)	4.1µM*	0%	-32%	8.3µM*	25µM*	-2%
Cc1cccc(OCCCn2ccnc2)c1	0%	-20%	2%	9.3µM*	4%	1%
Nc1nc(NCc2ccc(Cl)cc2)nc(NCCO)c1[N+](=O)[O-]	u	-23%	-6%	u	u	-1%
CC1Cc2ccccc2N1CC(=O)c1c(N)n(Cc2ccccc2)c(=O)n(C)c1=O (stereo not given)	9.3µM*	u	u	8.3µM*	-8%	19%
COc1cc(C#Cc2c(-c3cncn3C)n(C)c3ccc(-c4cc(OC)c(OC)c(OC)c4)cc23)cc(OC)c1	x	-2%	x	x	11µM*	-4%
O=C(C1=C[C@H](C2CCCCC2)C[C@H](OCc2ccc(CO)cc2)O1)N1CCOCC1	u	4%	-4%	-7%	5%	0%
O=C(NCCCn1ccnc1)C(=O)NCc1ccc(Cl)cc1	-20%	-17%	4%	-28%	13%	-2%
COc1cc2c(cc1O)CC1c3c(cc(O)c(OC)c3-2)CCN1C (stereo not given)	-23%	-29%	7%	u	-4%	-2%
CC(C)[C@@H](CO)NS(=O)(=O)c1ccc(Br)cc1F	x	11%	x	x	14%	16%
CCCCOC(=O)c1ccc(NC(=O)C(CCS(C)(=O)=O)NC(C)=O)cc1 (stereo not given)	5.2µM*	13%	1%	56%	0%	12%
O=c1c(Cl)c(NCc2ccccc2)cnn1C12CC3CC(CC(C3)C1)C2	10µM*	13%	11%	u	31%	-12%
CCCCCCCCCCCCCCCC(=O)OC[C@H](O)[C@H]1OC[C@@H](O)[C@@H]1O	-26%	x	x	-11%	x	x
Cc1ccc(OCC(=O)Nc2ccc(N3CCCC3)cc2)cc1C	-6%	-25%	-1%	12µM*	u	1%
SMILES	Pf growth 96h	AMA1-RON2 inh	NS1 function inh	Pf growth 48h	HCV inhibitor	SARS PLP yeast
Cc1cc2nc(C)c3c(n2n1)CCC3	-27%	3%	x	9%	15%	-1%
CCOC(=O)C1=NNC(C(=O)O)C1c1ccccc1 (stereo not given)	x	-5%	x	x	15%	x
N#Cc1ccccc1OCC(=O)NC(=O)NCc1ccco1	171%	-2%	3%	112%	6%	0%
CC(C)(O)C#Cc1ccc(CN2CCC(n3nccc3NC(=O)C3CC3)CC2)cc1	u	13%	4%	-8%	5%	-2%
CC1=Nc2cc(Cl)ccc2Oc2ccccc21	2.1µM*	11%	4%	15%	-2%	-2%
CCC(C)[C@@H]1NC(=O)N(CCCN2CCCC2=O)C1=O (stereo not given in full)	9%	-5%	2%	-6%	17%	1%
COc1ccc(N=C2C(=Nc3ccc(OC)cc3)N(c3ccc(N(C)C)cc3)C(=S)N2c2ccc(OC)cc2)cc1	x	-15%	0%	5%	1.1µM*	-11%
CC(OC(=O)Cc1n[nH]c(=O)c2ccccc12)C(=O)Nc1cccc([N+](=O)[O-])c1 (stereo not given)	21%	12%	x	-9%	17%	-2%
COc1cccc(Nc2nc(-c3ccccc3)nc3ccccc23)c1	8%	7%	-73%	0%	10µM*	-11%
COc1cc(OC)cc(-c2c(C#Cc3ccsc3)c3cc(-c4cc(OC)c(OC)c(OC)c4)ccc3n2C)c1	x	11%	x	x	-26%	-4%
COc1ccc(C(C)=O)cc1CSCCC(=O)O	9%	-1%	3%	13%	7%	-4%
O=C1c2ccccc2S(=O)(=O)N1CCS(=O)(=O)c1ccc(F)cc1	33%	27%	5%	39%	16%	0%
Cc1oc2c(CN3CCCC3)c(O)ccc2c(=O)c1-c1ccc(Cl)cc1	-2%	4%	3%	u	-3%	2%
O=C(CN1C(=O)C2CCCN2c2ncc(Cl)cc21)NCc1ccc2c(c1)OCO2 (stereo not given)	23%	-2%	u	9.3µM*	u	8%
O=C(CSc1nnc(Cc2cc(=O)[nH]c(=O)[nH]2)n1-c1ccc(F)cc1)N1CCCCC1	7.4µM*	27%	0%	x	-1%	-5%
Cc1ccc(C)c(NC(=S)c2ccccn2)c1	1µM*	u	-34%	12µM*	-12%	8%
O=C(O)c1ccc(C2SCC(=O)N2Cc2ccccc2)cc1 (stereo not given)	1.7µM*	0%	2%	-4%	3%	-2%
COc1ccc(CC(=O)OC(C)C(=O)Nc2c(C)n(C)n(-c3ccccc3)c2=O)cc1OC (stereo not given)	x	-1%	x	x	u	-3%
Cn1c(=O)c2c(nc(N3CCc4ccccc4C3)n2Cc2ccccc2F)n(C)c1=O	-22%	12%	-102%	13µM*	u	-17%
CCOC(=O)c1sc(N/N=C/c2cc(Br)c(O)c(OC)c2)nc1C	53%	110%	-8%	13µM*	-20%	-27%
Cc1ccc(/C=C/C(=O)OCC(=O)NC(C)C)o1	0%	-5%	x	10%	u	-2%
CCCCNC(=O)c1cc2ccccc2s1	-22%	-1%	x	67%	u	-5%
